# Records with an inconclusive call do not appear. A number with no mark means an inactive call. Activity calls are given as the source filed them. The call rests on the fitted dose curve; in most records, active means well fitted inhibition curve with a large enough effect in the signal ratio in the repeat runs (not every such curve was filed as active); inconclusive means weak or mixed curves, or effect the other way; inactive means no such curve, though single readings can be large or run the other way; the % refers to the signal ratio.
# Target: Androgen receptor (Homo sapiens) (UniProt P10275)
# Sequence (P10275 whole entry, looked up): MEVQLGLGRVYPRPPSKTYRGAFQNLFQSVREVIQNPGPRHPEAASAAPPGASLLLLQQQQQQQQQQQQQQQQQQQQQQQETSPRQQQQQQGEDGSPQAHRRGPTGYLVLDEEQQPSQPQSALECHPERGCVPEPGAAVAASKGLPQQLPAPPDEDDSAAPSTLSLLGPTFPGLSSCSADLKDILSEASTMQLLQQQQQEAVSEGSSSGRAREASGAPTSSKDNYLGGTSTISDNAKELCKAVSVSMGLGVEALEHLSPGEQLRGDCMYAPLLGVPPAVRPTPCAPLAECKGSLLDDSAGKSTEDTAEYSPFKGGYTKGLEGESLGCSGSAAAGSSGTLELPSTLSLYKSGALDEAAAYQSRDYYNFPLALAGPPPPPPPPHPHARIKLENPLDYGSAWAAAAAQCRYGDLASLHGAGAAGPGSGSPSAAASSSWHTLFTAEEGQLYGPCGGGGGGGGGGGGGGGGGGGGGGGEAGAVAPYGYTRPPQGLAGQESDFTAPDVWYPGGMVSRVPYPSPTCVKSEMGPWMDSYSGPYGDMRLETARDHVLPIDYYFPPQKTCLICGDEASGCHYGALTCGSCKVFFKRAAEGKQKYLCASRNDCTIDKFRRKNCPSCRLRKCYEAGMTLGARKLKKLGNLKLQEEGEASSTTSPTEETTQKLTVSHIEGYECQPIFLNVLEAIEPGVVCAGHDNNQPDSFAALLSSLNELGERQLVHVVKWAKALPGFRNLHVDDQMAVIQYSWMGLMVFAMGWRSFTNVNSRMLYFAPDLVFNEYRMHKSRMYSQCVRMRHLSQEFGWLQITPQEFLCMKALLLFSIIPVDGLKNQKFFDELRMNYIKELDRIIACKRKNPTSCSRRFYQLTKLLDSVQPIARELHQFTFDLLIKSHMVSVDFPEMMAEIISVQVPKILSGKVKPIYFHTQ
# Test: qHTS assay to identify small molecule antagonists of the androgen receptor (AR) signaling pathway (AID 743035)
# Conditions: HEK293 AR-UAS-bla, R1881-stimulated, beta-lactamase FRET, 16 h; series mostly up to 58.5 µM; activity change, negative = inhibition: at the top concentration
# Text: National Center for Advancing Translational Sciences [NCATS]
# NIH Chemical Genomics Center [NCGC]
# U.S. Environmental Protection Agency [EPA]
# National Institutes of Environmental Health Sciences [NIEHS]
# National Toxicology Program [NTP]
# U.S. Food and Drug Administration [FDA]
# Androgen receptor (AR), a nuclear hormone receptor, plays a critical role in AR-dependent prostate cancer and other androgen related diseases. Endocrine disrupting chemicals (EDCs) and their interactions with steroid hormone receptors like AR may cause disruption of normal endocrine function as well as interfere with metabolic homeostasis, reproduction, developmental and behavioral functions. To identify the compounds that inhibit AR signaling, GeneBLAzer AR-UAS-bla-GripTite cell line (Invitrogen, Carlsbad, CA, USA) containing a beta-lactamase reporter gene under control of an Upstream Activator Sequence (UAS) stably integrated into HEK293 cells was used to screen the Tox21 10K compound library.
# Tox21 Assay Protocol Summary:
# AR-bla cells were dispensed at 2,000 cells/5 uL of assay medium per well into black wall/clear-bottom 1536-well plates using a Multidrop Combi (ThermoFisher Scientific, Waltham, MA) dispenser. After the assay plates were incubated at a 37C and 5% CO2 for 4 hr, 23 nL of compounds dissolved in DMSO, positive controls or DMSO only was transferred to the assay plate by a Pintool station (Kalypsys, San Diego, CA), followed by addition of 1 uL of agonist (R1881) in culture medium using a Bioraptr Flying Reagent Dispenser (FRD) workstation (Beckman Coulter, Indianapolis, IN, USA). The plates were incubated at a 37C and 5% CO2 for 16 h. After 1 uL of LiveBLAzerTM B/G FRET substrate was added using a Bioraptr FRD, the plates were incubated at room temperature for 2 h and fluorescence intensity was measured by an Envision plate reader (PerkinElmer, Shelton, CT).
# On the % scale 0 is the no-effect control and ±100 the full control effect; potency means the concentration at half of the fitted maximal effect.
Compound,"activity change, negative = inhibition",Potency
CNC(=O)O/N=C(/CSC)C(C)(C)C,-9.47%,–
Cc1ccc(S(=O)(=O)N[C@@H](CCCCN)C(=O)CCl)cc1,–,21.3 µM (active)
CCSC(=O)Cl,-0.657% [at 78.9 µM],–
OP(O)c1ccccc1,4.49% [at 78.9 µM],–
CCOP(=S)(OCC)SCCl,6.57%,–
CCC1(c2ccccc2)CCC(=O)NC1=O (stereo unspecified),-21%,–
CC[C@H](N)c1ccccc1,-3.84%,–
CCC1(c2ccccc2)C(=O)N(COC)C(=O)N(COC)C1=O,4.1%,–
N[C@@H]1C[C@H]1c1ccccc1,11%,–
O=C/C=C/c1ccco1,-0.349%,–
COC(=O)c1ccc(CBr)cc1,-6.23% [at 78.9 µM],–
COc1cccc([C@@]2(O)CCCC[C@@H]2CN(C)C)c1,1.75%,–
CNC(=O)NC(O)C(Cl)(Cl)Cl (stereo unspecified),4.8%,–
CNC(=O)Oc1ccccc1C(C)C,2.07%,–
CCCOc1nn(C(=O)NS(=O)(=O)c2ccccc2C(=O)OC)c(=O)n1C,4.61%,–
CCN(CC)C1CCCCC1,5.68%,–

Compound,"activity change, negative = inhibition",Potency
C[C@H]1CCCC(=O)CCC/C=C/c2cc(O)cc(O)c2C(=O)O1,–,20.2 µM (active)
BrCc1ccc(Br)cc1,7.67%,–
CCOC(=O)CC(SP(=S)(OC)OC)C(=O)OCC (stereo unspecified),13.7%,–
Clc1ccc(C(Cl)(Cl)Cl)cn1,-0.0458%,–
CCOC(=O)NC(C)(C)Cc1ccc(Cl)cc1,-5.25%,–
C[N+]1(C)CCCCC1,8.16%,–
CCN[C@@H](C)Cc1ccccc1,-3.99% [at 78.9 µM],–
COP(=O)(O)OC,-4.42% [at 78.9 µM],–
O=S1(=O)OCCO1,3.92% [at 78.9 µM],–
CCC(C)(C#N)N=NC(C)(C#N)CC (stereo unspecified),0.226%,–
Clc1cc2c(cc1Cl)Oc1cc(Cl)c(Cl)cc1O2,-2.78% [at 0.284 µM],–
CC(C)N(Cc1ccccc1)C(=O)C(C)(C)C,7.8%,–
CN(C)C(=O)Oc1cc(OC(=O)N(C)C)cc(C(O)CNC(C)(C)C)c1 (stereo unspecified),4.72% [at 27 µM],–
CCOC1Oc2ccc(OS(C)(=O)=O)cc2C1(C)C (stereo unspecified),–,43.3 µM (active)
C[C@H](N)C(=O)c1ccccc1,–,inactive

# From PubChem BioAssay (Tox21)
